The nature of experiment [1]: qHTS assay to identify small molecule antagonists of the thyroid receptor (TR) signaling pathway (AID 743065). Also: nearly all actives have a fitted effect of over 55% in size. Also: potency is read from the fitted curve at half-maximal effect. An outline of the steps: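 GH3.TRE-Luc rat pituitary cells carrying two TR response elements driving luciferase were plated for 4 h, given compound plus 1 nM T3 (final), and incubated 23.5 h at 37 C. ONE-Glo luminescence measured reporter inhibition; CellTiter-Fluor fluorescence tracked cytotoxicity.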
Background: qHTS replaces the single test concentration by a dilution series.

Experiment [2] deals with thyroid hormone receptor (rat, GH3 cells). The experiment can be described thus: qHTS assay to identify small molecule agonists of the thyroid receptor (TR) signaling pathway (AID 743066; calls by dose curve).
Experiment [3] deals with Estrogen receptor (Homo sapiens) (UniProt P03372). The experiment is described as follows: qHTS assay to identify small molecule antagonists of the estrogen receptor alpha (ER-alpha) signaling pathway (AID 743069; active = well fitted curve in the direction sought with a large enough effect in the signal ratio in the repeat runs, not every such curve was filed as active; inconclusive = weak or mixed curves, or effect the other way; inactive = no such curve, though single readings can be large or run the other way; the % refers to the signal ratio). In short, it runs like this:
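Estradiol-stimulated ER-alpha-UAS-bla HEK293 cells, 18 hr compound exposure at 37C. LiveBLAzer B/G substrate, 2 hr RT, fluorescence read.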

Experiment [4] in a line: qHTS assay to identify small molecule antagonists of the estrogen receptor alpha (ER-alpha) signaling pathway - cell viability counter screen (AID 743074; calls by dose curve;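 also: HEK293 cells carrying ER-alpha-UAS-bla reporter stimulated with 17beta-estradiol; nearly all actives have a fitted effect of over 45% in size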).
For experiment [5], the target named is Estrogen receptor (Homo sapiens) (UniProt P03372). The experiment can be described thus: qHTS assay to identify small molecule agonists of the estrogen receptor alpha (ER-alpha) signaling pathway (AID 743075; calls by dose curve;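 also: HEK293 GripTite cells with ER-alpha and UAS-driven beta-lactamase reporter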; also: potency is read from the fitted curve at half-maximal effect).
A short description of experiment [6]: qHTS assay to identify small molecule antagonists of the estrogen receptor alpha (ER-alpha) signaling pathway using the BG1 cell line - cell viability counter screen (AID 743081).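 Also: compound given together with 17beta-estradiol as the ER stimulus; series mostly up to about 70 µM; nearly all actives have a fitted effect of over 45% in size.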
A further experiment has as its target Aromatase (Homo sapiens) (UniProt P11511). The experiment can be described thus: qHTS assay to identify aromatase inhibitors (AID 743083). Also: nearly all actives have a fitted effect of over 55% in size. Also: potency is read from the fitted curve at half-maximal effect.
A short description of experiment [7]: qHTS assay to identify aromatase inhibitors - cell viability counter screen (AID 743084).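 Also: cells stimulated with testosterone during compound exposure; nearly all actives have a fitted effect of over 55% in size.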 Also: potency is read from the fitted curve at half-maximal effect.
For experiment [8], the target named is Estrogen receptor (Homo sapiens) (UniProt P03372). The experiment can be described thus: qHTS assay to identify small molecule agonists of the estrogen receptor alpha (ER-alpha) signaling pathway using the BG1 cell line (AID 743079). Also: nearly all actives have a fitted effect of over 20% in size. Also: potency is read from the fitted curve at half-maximal effect.
Experiment [9] in a line: qHTS assay to identify small molecule antagonists of the estrogen receptor alpha (ER-alpha) signaling pathway using the BG1 cell line (AID 743080; calls by dose curve;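 also: BG1 cells stimulated with 17beta-estradiol alongside compound; series mostly up to about 70 µM; nearly all actives have a fitted effect of over 25% in size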). An outline of the steps:
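Seeding, 24 h rest, compound transfer from DMSO, 17beta-estradiol addition, 21.5 h incubation, CellTiter-Fluor (30 min, 37 C), then ONE-Glo (30 min, room temperature): this sequence was run on BG1-Luc-4E2 reporter cells.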

Structures are written as SMILES. Values without a mark were called inactive. Activity calls are given as the source filed them. Unless noted, calls follow the shape of the dose curve; as a rule, active = well fitted curve in the direction sought with a large enough effect in the repeat runs; inconclusive = weak or mixed curves; inactive = no such curve, though single readings can be large; an effect the other way counts as inactive or inconclusive.

Sequence of Estrogen receptor (Homo sapiens) (P03372 whole entry, looked up): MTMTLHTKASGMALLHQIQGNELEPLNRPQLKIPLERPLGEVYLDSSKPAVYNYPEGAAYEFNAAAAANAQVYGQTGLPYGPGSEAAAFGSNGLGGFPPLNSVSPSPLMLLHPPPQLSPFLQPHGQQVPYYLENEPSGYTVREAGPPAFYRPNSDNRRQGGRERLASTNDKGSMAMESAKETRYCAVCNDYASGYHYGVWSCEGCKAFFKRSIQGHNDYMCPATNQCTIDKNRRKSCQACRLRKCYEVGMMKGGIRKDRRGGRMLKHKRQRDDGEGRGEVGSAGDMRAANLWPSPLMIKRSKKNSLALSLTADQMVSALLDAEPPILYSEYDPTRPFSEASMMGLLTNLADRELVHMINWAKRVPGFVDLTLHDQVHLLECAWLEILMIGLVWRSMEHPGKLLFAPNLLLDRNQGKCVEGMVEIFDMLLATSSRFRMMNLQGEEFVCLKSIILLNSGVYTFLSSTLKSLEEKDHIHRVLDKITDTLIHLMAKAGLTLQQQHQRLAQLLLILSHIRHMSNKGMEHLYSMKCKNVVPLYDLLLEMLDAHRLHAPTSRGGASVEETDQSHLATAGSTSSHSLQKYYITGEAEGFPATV
Sequence of Aromatase (Homo sapiens) (P11511 whole entry, looked up): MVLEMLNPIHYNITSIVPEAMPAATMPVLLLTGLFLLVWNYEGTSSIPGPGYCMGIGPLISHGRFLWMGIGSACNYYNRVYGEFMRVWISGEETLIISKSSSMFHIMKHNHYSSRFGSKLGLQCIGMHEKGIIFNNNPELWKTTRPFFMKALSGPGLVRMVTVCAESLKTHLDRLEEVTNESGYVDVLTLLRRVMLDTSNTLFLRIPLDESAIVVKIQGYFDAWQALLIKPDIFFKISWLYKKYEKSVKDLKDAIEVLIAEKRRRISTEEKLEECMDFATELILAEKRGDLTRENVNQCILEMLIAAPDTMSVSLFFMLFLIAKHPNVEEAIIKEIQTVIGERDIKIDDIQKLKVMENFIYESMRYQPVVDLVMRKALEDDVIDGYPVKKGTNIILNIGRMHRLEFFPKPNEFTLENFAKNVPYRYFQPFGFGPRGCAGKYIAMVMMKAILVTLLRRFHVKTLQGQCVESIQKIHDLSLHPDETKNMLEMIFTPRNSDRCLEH

In the case of `O=C(OCCCCCOC(=O)c1ccccc1)c1ccccc1`, the Potency result (in [1]; in [3]; in experiment [5]; in experiment [6]; in the experiment with Aromatase (Homo sapiens); in [7]) was “inactive” throughout. Also, the compound was called inactive in experiment [2] and in experiment [4].
`CC/C=C/CCO`: the Potency result in experiment [1] and in [6] was “inactive” in each case. The compound was called inactive in experiment [2] and in experiment [4].
For `CCC(CC)C(=O)O`, the Potency result (in experiment [1]; in [5]; in experiment [8]; in experiment [9]; in experiment [6]; with Aromatase (Homo sapiens)) was “inactive” each time. In experiment [7], the Potency result is “inactive”. Moreover, the outcome in experiment [2] and in experiment [4] was inactive.
On to `CC1(C)CC(=O)CC(C)(C)N1`, for which the Potency result (in experiment [1]; in experiment [5]; in [8]; in experiment [9]; in experiment [6]; with Aromatase (Homo sapiens)) was “inactive” throughout. For the same compound, in experiment [7], the Potency entry is “inactive”. For the same compound, the result in experiment [2] and in experiment [4] was inactive.
On to `C[C@@H](O)[C@H]1C(=O)N2C(C(=O)O)=C(S[C@@H]3CN[C@H](CNS(N)(=O)=O)C3)[C@H](C)[C@H]12`, for which the Potency entry (in experiment [1]; in experiment [3]; in experiment [5]; in [9]; in experiment [6]; with Aromatase (Homo sapiens)) was “inactive” in each case. In addition, the Potency result in [7] is “inactive”. Moreover, the compound was called inactive in experiment [2] and in [4].
Turning to `O=c1[nH]nc(-c2ccc([N+](=O)[O-])o2)o1`, the Potency entry (in experiment [1]; in [5]; in experiment [8]; in experiment [9]; with Aromatase (Homo sapiens)) was “inactive” in each case. Moreover, the result in experiment [2] and in experiment [4] was inactive. The Potency in [7] is 30.6 µM (active).
For `CCOc1cc(OCC)c(C(C)=O)cc1OCC`, the Potency entry in experiment [1], in experiment [5] and in [9] was “inactive” each time. In addition, the result in experiment [2] and in experiment [4] was inactive. In addition, the Potency (with Aromatase (Homo sapiens); in experiment [7]) was 26.8 µM (active) each time.
As to `Cc1cc(C)c(C)c(O)c1`, the Potency result (in experiment [1]; in experiment [5]; in experiment [8]; in experiment [9]; in [6]; with Aromatase (Homo sapiens)) was “inactive” each time. In addition, the Potency result in experiment [7] is “inactive”. The compound was called inactive in experiment [2] and in [4].
On to `Oc1ccc(Oc2ccccc2)cc1`, for which the Potency was 20.6 µM (active) in experiment [1], 0.0736 µM [inconclusive] (active) in [5] and 7.3 µM (active) in experiment [8]. Moreover, the compound was called inactive in experiment [2] and in experiment [4]. In addition, the Potency entry in experiment [3], in experiment [6] and in [7] was “inactive” throughout.
In the case of `c1ccc(-c2ccc(-c3ccccc3)cc2)cc1`, the Potency result in experiment [1], in experiment [3], in experiment [5], in [6] and in [7] was “inactive” throughout. Moreover, the compound was classed as inactive in experiment [2] and in experiment [4]. The Potency in [8] was 0.791 µM (active).
In the case of `O=C(O)c1c2ccccc2cc2ccccc12`, the Potency entry in experiment [1], in [3], in [5], in experiment [8], in [9] and in [6] was “inactive” throughout. Moreover, the Potency entry (in the experiment with Aromatase (Homo sapiens); in experiment [7]) was “inactive” in each case. The compound was called inactive in experiment [2].
As to `FC(F)(Cl)C(F)(Cl)Cl`, the Potency result in [1], in experiment [3], in experiment [5], in experiment [8], in experiment [9] and in experiment [6] was “inactive” each time. The Potency result (in the experiment with Aromatase (Homo sapiens); in experiment [7]) was “inactive” in each case. The compound was classed as inactive in experiment [2].
As for `O=C(Cl)c1ccc(F)c(Cl)c1`, the Potency result (in [1]; in experiment [3]; in [5]; in [9]; in experiment [6]; with Aromatase (Homo sapiens)) was “inactive” throughout. Moreover, the Potency entry in experiment [7] was “inactive”. The compound was classed as inactive in experiment [2] and in experiment [4].
Turning to `CCCCCCCCOCCCN`, in experiment [1], the Potency was 21.7 µM (active). In addition, the compound was classed as inactive in experiment [2] and in experiment [4]. For the same compound, the Potency result (in [5]; in [9]; in experiment [6]; with Aromatase (Homo sapiens); in experiment [7]) was “inactive” each time.
As for `O=C1c2ccccc2C(=O)C1c1ccc2ccccc2n1`, the Potency entry (in experiment [1]; in experiment [3]; in [5]; in the experiment with Aromatase (Homo sapiens); in [7]) was “inactive” each time. Also, the compound was called inactive in experiment [2] and in experiment [4].
With `O=Cc1ccc(Cl)c([N+](=O)[O-])c1`, the Potency result in experiment [1], in experiment [5] and in experiment [6] was “inactive” each time. The call in [2] and in experiment [4] was inactive.
In the case of `COC(=O)/C=C/C(C)=C\C=C\C(C)=C\C=C\C=C(C)\C=C\C=C(C)\C=C\C(=O)O`, the Potency entry (in experiment [1]; in [3]; in [5]; in [6]; in the experiment with Aromatase (Homo sapiens); in experiment [7]) was “inactive” throughout. The compound was called inactive in experiment [2] and in experiment [4].
As for `Cc1cc(N)n(-c2ccccc2)n1`, the Potency entry (in experiment [1]; in experiment [3]; in experiment [5]; in [6]; with Aromatase (Homo sapiens); in experiment [7]) was “inactive” throughout. The outcome in [2] and in experiment [4] was inactive.
Consider `CCCCOc1ccc(N)cc1`, for which the Potency result (in [1]; in experiment [3]; in [5]; in experiment [6]; in the experiment with Aromatase (Homo sapiens); in experiment [7]) was “inactive” throughout. Also, the compound was classed as inactive in experiment [2] and in experiment [4].
`CC1(C)[C@@H]2CC[C@]3(C2)[C@@H]1C(=O)CCC3(C)C`: the Potency entry in experiment [1], in [3], in [5], in experiment [8], in [9] and in experiment [6] was “inactive” in each case. Also, the Potency entry in [7] was “inactive”. The outcome in [2] was inactive.
Consider `CCc1ccc2c(c1)C(=O)c1ccccc1C2=O`, for which the Potency entry (in [1]; in [5]; in experiment [6]; in the experiment with Aromatase (Homo sapiens); in experiment [7]) was “inactive” throughout. For the same compound, the call in experiment [2] and in experiment [4] was inactive. The Potency in experiment [8] was 27.3 µM (active).
In the case of `O=C(O)c1ccc2c(c1)nc(C(=O)NC1CCN(C3CC3)CC1)n2Cc1cc(-c2ccc(Cl)s2)on1`, the Potency entry (in experiment [1]; in [5]; in [8]; in [9]; in experiment [6]; with Aromatase (Homo sapiens)) was “inactive” each time. In addition, the call in [2] and in experiment [4] was inactive.
Consider `C=Cc1ccc(C=C)cc1`, for which the Potency result in experiment [1], in [3], in experiment [5], in [8], in experiment [9] and in experiment [6] was “inactive” each time. The Potency entry (with Aromatase (Homo sapiens); in experiment [7]) was “inactive” throughout. Besides, the compound was classed as inactive in experiment [2].
In the case of `O=C(Nc1ccccc1)c1cc([N+](=O)[O-])ccc1Cl`, the Potency in experiment [1] was 61.1 µM (active). Also, the compound was classed as inactive in experiment [2] and in [4]. Moreover, the Potency result (in [5]; in [6]; with Aromatase (Homo sapiens)) was “inactive” each time.
As for `O=C(N[C@@H](Cc1ccccc1)[C@@H](O)C(=O)N1C[C@@H](O)[C@@H](O)C1)c1cc2cc(Cl)ccc2[nH]1`, in experiment [1], the Potency is 61.1 µM (active). Further, the compound was called inactive in experiment [2] and in experiment [4]. The Potency entry (in experiment [5]; in experiment [9]; in experiment [6]; in the experiment with Aromatase (Homo sapiens); in experiment [7]) was “inactive” in each case.
As to `CCOc1ccc(NC(C)=O)cc1N`, the Potency result (in experiment [1]; in [3]; in [5]; in [6]; with Aromatase (Homo sapiens); in [7]) was “inactive” throughout. For the same compound, the result in experiment [2] and in experiment [4] was inactive.
Take `O=C(O)c1ccc2cc(O)ccc2c1`: the Potency entry (in experiment [1]; in experiment [3]; in experiment [5]; in [9]; in [6]; in the experiment with Aromatase (Homo sapiens)) was “inactive” in each case. Besides, the Potency entry in experiment [7] is “inactive”. Further, the result in experiment [2] and in [4] was inactive.
As for `C[C@H]1C[C@H]2[C@@H]3CCC4=CC(=O)C=C[C@]4(C)[C@@]3(F)[C@@H](O)C[C@]2(C)[C@@]1(O)C(=O)COP(=O)(O)O`, the Potency result (in experiment [1]; in experiment [5]; in experiment [8]; in [6]; in the experiment with Aromatase (Homo sapiens); in [7]) was “inactive” in each case. For the same compound, the compound was called inactive in [2] and in experiment [4].
Take `CCCCOC(=O)C(C)Oc1ccc(Oc2ccc(C(F)(F)F)cn2)cc1` (stereo not drawn): the Potency entry in experiment [1], in experiment [5], in experiment [8], in [9], in [6] and in experiment [7] was “inactive” in each case. Besides, the compound was classed as inactive in experiment [2] and in [4].
On to `CCn1nc(Cc2ccccc2)cc1C1CCN(C[C@H]2C[C@H](N(C)[C@@H](C(=O)O)C(C)C)C[C@@H]2c2cccc(F)c2)CC1`, for which the Potency in experiment [1] was 61.1 µM (active). Also, the compound was called inactive in experiment [2] and in experiment [4]. For the same compound, the Potency result (in [5]; in experiment [8]; in [9]; in the experiment with Aromatase (Homo sapiens); in [7]) was “inactive” each time.
